Bioassay records (PubChem)
Rows were chosen to be rich in hits. Some 2.3% of all compounds tested hit in one or more screens of this group.
S2 tox – cell viability loss in ATXN counter-screen; actives 0.49% (n = 400,000); S2 cells (HEK-293 line with an ATXN2-luciferase reporter) viability, CellTiter-Fluor protease fluorescence, 24 h; Potency, µM (titrated, usually from 56.7 µM), actives largely listed as cytotoxic; AID 651635; further: nearly all actives have a fitted effect of over 40% in size
TGFb SMAD3 inh – inhibitors of TGF-b signaling; HepG2 CAGA-GFP TGF-b/SMAD3 reporter, GFP fluorescence, 18 h; TGF-beta stimulated, 500 pg/mL final; Potency, µM (top dose mostly 46.1 µM), inactives show top-dose activity, negative = inhibition, most hits filed as inhibitors; actives 1.2% (n = 410,000); AID 588855; further: on the % scale 0 is the no-effect control and ±100 the full control effect; nearly all actives have a fitted effect of over 65% in size
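First, reporter cells (HEPG2 CAGA-GFP) rested 2 h at 37 degrees C. Next, compounds were pinned in and TGF-beta added to 500 pg/mL final. After 18 h, GFP was imaged per cell and summed per well.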
ATXN2 expr inh – inhibitors of ATXN2 expression | AID 1745845 | Potency, µM (series often up to 57 µM), inactives show at the top dose activity change, negative = inhibition, actives largely listed as inhibitors | HEK-293 ATXN2-luciferase reporter, luminescence, 24 h | actives 0.72% (n = 360,000); further: on the % scale 0 is the no-effect control and ±100 the full control effect; nearly all actives have a fitted effect of over 55% in size
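ATXN2-luciferase reporter cells (luciferase flanked by upstream and downstream ATXN2 gene portions) were treated 24 h at 37 °C with compounds at up to 57 uM. SteadyGlo luminescence gave expression; GF-AFC fluorescence gave viability.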
HepG2 tox – kills HepG2 cells in TGF-b inhibitor counter-screen. HepG2 CAGA-GFP viability, ATP luminescence, 18 h. Potency, µM (titrated, usually from 46.1 µM), for inactives: top-dose activity change, negative = cytotoxicity, most hits filed as cytotoxic. actives 0.76% (n = 410,000)
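HepG2 CAGA-GFP cells (1000/well, DMEM with 1% FBS) received compound, then TGF-beta at 500 pg/mL final, and were incubated 18 hours at 37 degrees C. Viability was read by CellTiter-Glo luminescence. Media-only wells were set as complete cell-killing and DMSO as no toxicity.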
An asterisk follows results filed as active; i = inactive; ? = inconclusive; . = not tested or not shown; [ ] = dose if it differs, or a comment. The call rests on the fitted dose curve; in most records, active means well fitted curve in the direction sought with a large enough effect; inconclusive means small, poorly fitted or top-dose-only effect, or another doubt; inactive means no such curve, though single readings can be large; an effect the other way counts as inactive or inconclusive. Potency means the concentration at half of the fitted maximal effect.

SMILES | S2 tox | TGFb SMAD3 inh | ATXN2 expr inh | HepG2 tox
C/C(=N\OCc1cccc(C(=O)O)c1)c1ccc(Cl)cc1 | i | 5.1% | 2.82µM* | 0.0%
Cc1ccc(C(=O)N/C(=C\c2ccc(-c3cccc([N+](=O)[O-])c3)o2)C(=O)NCCCN(C)C)cc1 | ? | ? | ? | -71.3%
CC(=O)Nc1ccc(S[C@@H](CCN2CC[C@H](C(C)(C)C)CCC2=O)c2ccccc2)cc1 | 31.6µM* | ? | ? | -33.7%
Clc1ccc2nccnc2c1 | . | ? | . | 14.1µM*
CCN1/C(=C/c2sc(-c3ccccc3C)c[n+]2C)Sc2ccccc21 | . | 2.51µM* | ? | -31.3%
CCN(C(=O)c1cc2c(s1)-c1c(C)cccc1OC2)c1cc(C)ccc1C | i | 11.2µM* | -15.2% | -28.5%
Cc1cnc(-n2ncc(C(=O)N(C)CCc3ccccn3)c2-c2cccs2)nc1-c1ccc(F)cc1 | i | . | . | .
N=C1SC(c2ccccc2)C(=O)N1c1ncc(Cc2ccccc2Cl)s1 (centres undefined) | . | ? | 17.8µM* | -1.1%
CN(C)Cc1c(C(C)(C)O)[nH]c2ccc(C(F)(F)F)cc12 | i | -6.1% | 3.4% | -26.8%
CCOc1ccc(/C=C/[N+](=O)[O-])c2ccccc12 | ? | 5.01µM* | 25.1µM* | -91.7%
C=C1NN(Cc2ccccc2)C(=O)N1c1ccc(OC)cc1 | . | 19.9% | . | 5.9%
CC(C)(C)[C@H](NC(=O)c1ccc(N)c(Cl)c1)C(=O)N1CCC[C@@H]1C(=O)N[C@H](C#N)CC(=O)O | . | . | -1.7%[5.55 µM] | .
C[C@H](NC(=O)C(=O)Nc1ccccc1C(C)(C)C)C(=O)N[C@@H](CC(=O)O)C(=O)COc1c(F)c(F)cc(F)c1F | . | . | -0.3% | .
c1ccc(CC2CCN(C3=Nc4cccc5cccc3c45)CC2)cc1 | i | ? | 2.7% | 12.6µM*
Nc1nc(=O)n(C2CC(O)C(CO)O2)cc1F (centres undefined) | ? | 1.3% | ? | 3.3%
COC(=O)[C@@H]1[C@H]2C[C@@H]3c4[nH]c5ccccc5c4CCN3C[C@@H]2CC[C@@H]1O | . | . | 11.3% | .
Cc1cc2oc(=O)cc(Cn3ncc(Cl)c(Cl)c3=O)c2cc1Cl | . | ? | 25.1µM* | -29.6%
NCCC[C@H](N)C(=O)O | i | . | . | .
O=C(Nc1ccc(Cl)c(C(F)(F)F)c1)C1Cc2c(-c3ccccc3)ccnc2O1 (centres undefined) | ? | 14.1µM* | -24.8% | 11.2µM*
C#CC(=O)N(c1ccc(OC)cc1OC)C(C(=O)NC1CCCC1)c1cccs1 (centres undefined) | . | ? | 1.78µM* | -52.0%
COc1ccc2c(c1)-c1nc(-n3ncc(C(=O)NC(C)(C)CO)c3C3CC3)ncc1CC2 | i | . | . | .
CCCCC(CC)CO (centres undefined) | i | 2.3% | -1.7% | -20.8%
CCN(CC)C(=O)C1=C(C)N(Cc2ccc(C(C)(C)C)cc2)C(=O)C(CC(=O)NCCCCc2ccccc2)C1 (centres undefined) | . | 14.1µM* | ? | -57.8%
O=C(NC(c1ccccc1)c1ccsc1)C1CCN(CCOc2ccc(Cl)cc2Cl)CC1 (centres undefined) | . | ? | ? | -95.1%
c1ccc(-c2ccc(-c3csc4ncnc(Sc5nnnn5-c5ccccc5)c34)cc2)cc1 | . | ? | . | -10.8%
SMILES | S2 tox | TGFb SMAD3 inh | ATXN2 expr inh | HepG2 tox
O=S(=O)(NCc1ccc(F)cc1)c1ccc2[nH]c3c(c2c1)CCCC3 | ? | 17.8µM* | 0.0% | -102.9%
C#CCN(Cc1nc(N2CCOCC2)c2ccc(Cl)cc2n1)Cc1ccco1 | i | . | . | .
COc1cccc(/C=C2/Sc3ccc(C(=O)NCCCN4CCCC4)cc3NC2=O)c1 | ? | ? | . | -109.7%
Cc1ccc(C)c(N2CCN(S(=O)(=O)c3ccc4[nH]c5c(c4c3)CCCCC5)CC2)c1 | i | -2.7% | -15.1% | -14.4%
C[N+](C)(CCOc1ccccc1)Cc1cccs1 | i | . | 0.9% | .
Cn1nc(C(=O)NCCN2Cc3ccccc3OC(c3ccsc3)C2)c2ccccc2c1=O (centres undefined) | i | . | . | .
